Source: PubChem BioAssay
Rows were chosen to be rich in hits. Some 2.8% of all compounds tested hit in one or more screens of this group.
ATXN viability – cell viability loss in ATXN counter-screen; S2 cells (HEK-293 line with an ATXN2-luciferase reporter) viability, CellTiter-Fluor protease fluorescence, 24 h; Potency, µM (doses to about 56.7 µM), usual class: cytotoxic; 400,000 tested, 0.49% active; further: nearly all actives have a fitted effect of over 40% in size
HepG2 viability – kills HepG2 cells in TGF-b inhibitor counter-screen; HepG2 CAGA-GFP viability, ATP luminescence, 18 h; Potency, µM (top dose mostly 46.1 µM), for the others: at the highest dose activity change, negative = cytotoxicity, most hits filed as cytotoxic; 410,000 tested, 0.76% active; AID 588856
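HepG2 CAGA-GFP cells (1000/well, DMEM with 1% FBS) received compound, then TGF-beta at 500 pg/mL final, and were incubated 18 hours at 37 degrees C. Viability was read by CellTiter-Glo luminescence. Media-only wells were set as complete cell-killing and DMSO as no toxicity.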
HTT cytoprotect – protects HTT-Q103 PC12 cells, measured by ATP. PC12 HTT-Q103 induced, cytoprotection, ATP luminescence, 40 h. Potency, µM (series often up to 56.4 µM), inactives show cytoprotection (ATP increase), most hits filed as activators. 230,000 tested, 0.14% active. AID 1471; further: % of control where 0% means no effect; nearly all actives have a fitted effect of over 45% in size
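Compounds added alongside 100 nM tebufenozide, which induces toxic Q103 huntingtin exon 1-GFP in stable PC12 cells; surviving cells quantified by luminescent ATP measurement. Medium: phenol red-free DMEM, 5% equine and 5% calf serum.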
TGFb SMAD3 inh – inhibitors of TGF-b signaling | Potency, µM (titrated, usually from 46.1 µM), without a hit: at the top dose activity, negative = inhibition, actives largely listed as inhibitors | HepG2 CAGA-GFP TGF-b/SMAD3 reporter, GFP fluorescence, 18 h; TGF-beta stimulated, 500 pg/mL final | 410,000 tested, 1.2% active; further: on the % scale 0 is the no-effect control and ±100 the full control effect; nearly all actives have a fitted effect of over 65% in size
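First, reporter cells (HEPG2 CAGA-GFP) rested 2 h at 37 degrees C. Next, compounds were pinned in and TGF-beta added to 500 pg/mL final. After 18 h, GFP was imaged per cell and summed per well.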
ATXN2 expr inh – ATXN2 expression inhibition | HEK-293 ATXN2-luciferase reporter, luminescence, 24 h | 360,000 tested, 0.72% active | Potency, µM (highest dose often 57 µM), inactives show at the top dose activity change, negative = inhibition, actives largely listed as inhibitors; further: on the % scale 0 is the no-effect control and ±100 the full control effect; nearly all actives have a fitted effect of over 55% in size
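ATXN2-luciferase reporter cells (luciferase flanked by upstream and downstream ATXN2 gene portions) were treated 24 h at 37 °C with compounds at up to 57 uM. SteadyGlo luminescence gave expression; GF-AFC fluorescence gave viability.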
HTT aggregate – mutant huntingtin aggregation inhibition | PC12 HttQ103-GFP aggregates, Acumen cytometry, 40 h | Potency, µM (top dose mostly 46.1 µM), for the others: at the highest dose activity change, negative = inhibition, usual class: inhibitors | 220,000 tested, 1.1% active; further: on the % scale 0 is the no-effect control and ±100 the full control effect; nearly all actives have a fitted effect of over 60% in size
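PC12/HTTQ103-GFP, ecdysone-inducible; teb 100 nM; cpd qHTS titration; GFP aggregates read on laser cytometer, Ex 488/Em 500-530 nm.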
Starred values were filed as active, the others as inactive; i = inactive; u = inconclusive; x = no result shown; [ ] = remark or other dose. The call rests on the fitted dose curve; in most records, active means well fitted curve in the direction sought with a large enough effect; inconclusive means small, poorly fitted or top-dose-only effect, or another doubt; inactive means no such curve, though single readings can be large; an effect the other way counts as inactive or inconclusive. Potency means the concentration at half of the fitted maximal effect.

SMILES	ATXN viability	HepG2 viability	HTT cytoprotect	TGFb SMAD3 inh	ATXN2 expr inh	HTT aggregate
CC(=O)Nc1ccccc1C	i	-4%	18%	-3%	5%	x
O=C(N/N=C\c1cc(Cl)ccc1O)c1ccc(S(=O)(=O)N2CCCCC2)cc1	i	-35%	-25%[10 µM]	-33%	2.5µM*	u
Cn1nc(-c2ccc(Cl)cc2)c2cc(C(=O)NCCCN3CCCC3)sc21	18µM*	-15%	-59%	4%	20µM*	7%
CCc1ccc(Nc2cc(C)nc3nc(Cc4ccc(Cl)cc4)nn23)cc1	u	-77%	x	13µM*	u	x
COc1cccc(CNc2ncnc3sc(C(=O)N4CCOCC4)c(C)c23)c1OC	i	x	x	x	x	x
O=C1Nc2ccccc2/C1=C/C(=O)c1cccs1	u	14µM*	2%	u	u	u
CCOc1ccc(CNC(=O)C2CCN(c3nnc(C)c4c(C)n(-c5ccc(C)cc5)nc34)CC2)cc1	u	-107%	x	u	x	x
Cc1c(C(=O)NCCC2CCCN2C)cnn1-c1nccc(-c2ccccc2F)n1 (stereo not drawn)	i	x	x	x	x	x
CCCn1c(=N)n(CC(=O)c2cccs2)c2ccccc21	i	-24%	-1%[10 µM]	4%	-12%	-4%
COC(=O)[C@@H]1C[C@H]1[C@@H](NC(=O)OCc1ccccc1)c1ccccc1	x	x	5%	x	x	x
Cc1ccccc1C1(CC(=O)N2CC3(C)CC2CC(C)(C)C3)CC(=O)N(Cc2cccnc2)C1=O (stereo not drawn)	i	x	x	x	x	x
Nc1ncnc(Sc2ncccn2)c1[N+](=O)[O-]	24µM*	11µM*	21%[10 µM]	10µM*	u	5µM*
O=C1c2ccccc2-[n+]2ccc3c([nH]c4ccccc43)c21	x	x	x	x	2.7µM*	x
Cc1ccccc1NC(=O)c1ccc([N+](=O)[O-])o1	i	-34%	-9%[10 µM]	16µM*	-17%	-4%[9.22 µM]
Cc1cc(-n2c(SCC(=O)NCCC3=CCCCC3)nc3n[nH]c(C)c3c2=N)ccc1Cl	u	-79%	x	u	x	x
COc1ccc(Nc2nc(N)c([N+](=O)[O-])c(N3CCCC3)n2)cc1	u	-11%	x	-14%	-9%	x
O=C(NNc1ccccc1[N+](=O)[O-])Nc1ccc(Cl)c(Cl)c1	i	-42%	x	u	-23%	11µM*
Cc1cccc(NC(=O)CSc2ccc(-c3ccccn3)nn2)c1	x	-9%	x	u	x	x
C/C(=N\Nc1cc(N2CCCCC2)nc(C)n1)c1ccc(Br)cc1	i	16µM*	x	10µM*	u	x
CCCCn1c(NC(=O)c2ccccc2Cl)c(C#N)c2nc3ccccc3nc21	i	-59%	-62%	u	u	10µM*
C/C(CCC(=O)OC[C@@H]1O[C@H](C#Cc2ccccc2)C=C[C@@H]1Oc1ccc(C)cc1)=N/OC[C@@H](O)[C@H]1O[C@H]2OC(C)(C)O[C@H]2[C@@H]1O	x	x	-9%[10 µM]	x	x	x
O=C(NC(=S)Nc1cccc2[nH]ncc12)c1ccccc1	i	3%	-9%	5%	61%[11.3 µM]	10µM*
CN1CCN(c2cc(N3CCc4ccccc4C3)c(F)cc2[N+](=O)[O-])CC1	u	16µM*	-28%[10 µM]	u	-30%	-22%
COC1=C(Br)C(=O)c2ncccc2C1=O	24µM*	-52%	x	u	15µM*	x
S=C(NCCCc1cnc[nH]1)NCCCN(Cc1ccc(Cl)cc1)c1ccc(Br)cc1	x	-92%	x	u	x	x
CCC(=O)Nc1cc2c(cc1Cl)-c1ccccc1C2	i	13µM*	x	17%	45%	x
O=C(Nc1nnc(-c2ccccc2Cl)o1)c1ccc(S(=O)(=O)N2CCCCCC2)cc1	u	-7%	-65%	u	u	10µM*
COC(=O)C1=CO[C@@H](O)[C@@H]2C(CO)=CC[C@@H]12	x	x	x	x	-10%	x
